# Source: PubChem
# 12-LOX inh: ALOX12 (human) lipoxygenase inhibition. P18054. purified 12hLO, xylenol orange hydroperoxide absorbance. Potency, µM (series often up to 108 µM), for inactives: top-dose activity change, negative = inhibition, most hits filed as inhibitors. 580,000 tested, 1.1% active. AID 1671190; also: potency is read from the fitted curve at half-maximal effect
# Target sequence (P18054 whole entry, looked up): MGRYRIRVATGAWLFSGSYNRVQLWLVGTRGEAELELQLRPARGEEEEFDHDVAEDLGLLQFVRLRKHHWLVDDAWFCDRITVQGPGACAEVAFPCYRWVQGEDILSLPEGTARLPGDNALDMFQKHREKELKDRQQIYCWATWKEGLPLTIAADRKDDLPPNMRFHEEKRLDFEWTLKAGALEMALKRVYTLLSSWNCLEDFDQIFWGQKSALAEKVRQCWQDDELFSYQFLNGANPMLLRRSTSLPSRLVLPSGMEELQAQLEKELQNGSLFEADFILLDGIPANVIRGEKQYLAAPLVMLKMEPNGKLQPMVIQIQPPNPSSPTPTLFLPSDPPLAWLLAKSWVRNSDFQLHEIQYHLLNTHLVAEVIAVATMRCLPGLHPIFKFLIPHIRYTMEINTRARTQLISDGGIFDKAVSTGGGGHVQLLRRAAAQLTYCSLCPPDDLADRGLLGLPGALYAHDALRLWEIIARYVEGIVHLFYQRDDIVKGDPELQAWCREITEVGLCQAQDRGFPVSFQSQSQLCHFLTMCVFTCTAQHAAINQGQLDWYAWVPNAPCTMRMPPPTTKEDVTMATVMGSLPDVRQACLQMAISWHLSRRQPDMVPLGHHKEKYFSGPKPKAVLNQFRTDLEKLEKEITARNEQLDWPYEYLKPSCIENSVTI
#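 Hydroperoxide product was detected by ferrous iron/xylenol orange as the 573 to 405 nm absorbance ratio. Arachidonic acid at 40 uM (final) was turned over for 30 min at room temperature by 150 nM human 12hLO, pH 7.0 Hepes buffer, after 15 min compound preincubation.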
# DT40 TDP1 no CPT: qHTS for Inhibitors of human tyrosyl-DNA phosphodiesterase 1 (TDP1): qHTS in cells in absence of CPT. Potency, µM (titrated, usually from 46.2 µM), without a hit: top-dose activity change, negative = growth inhibition, usual class: inhibitors. 420,000 tested, 15% active. DT40 Tdp1-/- hTDP1 cells, no CPT, ATP luminescence, 48 h; also: potency is read from the fitted curve at half-maximal effect; nearly all actives have a fitted effect of over 55% in size
#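 A cellular qHTS used chicken DT40 cells lacking endogenous Tdp1 but carrying stably transfected human TDP1. Compounds were applied without camptothecin, and cell growth kinetics were judged by ATP-dependent luminescence after ≥48 hr.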
# IL1B secr inh: blocks inflammasome-driven IL-1 beta release; THP-1 LPS/ATP IL-1B secretion, AlphaLISA, 16 h; hits give low values; activity change, % at 57.5 µM; 360,000 tested, 4.7% active; in the data active = activity change below about -50%; inconclusive = mostly about -30% to -49%
#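 THP-1 cells pretreated 1 hr with compounds (up to 57.5 uM final), then stimulated with LPS (250 ng/mL final) plus ATP (1.25 mM final); secreted IL-1B measured by AlphaLISA after 16 hr, decreased signal indicating inhibition.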
# HT1080NT lethal: kills 2HG-producing HT-1080-NT fibrosarcoma cells. HT-1080-NT fibrosarcoma viability, CellTiter-Glo ATP luminescence, 48 h. Potency, µM (doses to about 46.1 µM), without a hit: top-dose activity, negative = less viability, usual class: cytotoxic. 360,000 tested, 1.6% active;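 also: NT is the 2HG producing partner of a matched IDH1 knockdown line; potency is read from the fitted curve at half-maximal effect; 0% = DMSO-treated cells and -100% = media-only wells without cells; nearly all actives have a fitted effect of over 55% in size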
#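 Read-out is CellTiter-Glo luminescence after 10 minutes at room temperature, following 48 hours' compound treatment of HT-1080-NT cells (750 cells/well, RPMI, 5% FBS, 37 degrees C).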
# HT1080 IDH1KD tx: toxicity to HT-1080 IDH1 knockdown cells (counter line). Potency, µM (titrated, usually from 46.1 µM), for inactives: at the highest dose activity, negative = toxicity, usual class: cytotoxic. 360,000 tested, 2% active. AID 686971. HT-1080 IDH1 knockdown viability, ATP luminescence, 48 h;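 also: potency is read from the fitted curve at half-maximal effect; 0% = DMSO wells and -100% = cell-free medium wells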
#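 IDH1KD HT-1080 cells, 750/well, RPMI + 5% FBS; compound pinned after 2 h settling; 48 h, 37 °C; CellTiter-Glo luminescence; % activity normalised to DMSO and no-cell wells; curves fitted, classed by r2 and efficacy.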
# DT40 TDP1 CPT: DT40-hTDP1 cell growth loss with CPT. chicken DT40 Tdp1-/-;hTDP1 cells + 20 nM CPT, ATP luminescence, 48 h. Potency, µM (top dose mostly 46.2 µM), for inactives: at the top dose activity change, negative = growth inhibition, hits mostly inhibitors. 420,000 tested, 12% active; also: potency is read from the fitted curve at half-maximal effect; nearly all actives have a fitted effect of over 55% in size
#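 Chicken DT40 Tdp1-/- cells complemented with human TDP1, 400 cells/well, exposed to compounds plus 20 nM camptothecin for at least 48 h at 37 C; viability read as ATP content by CellTiter-Glo luminescence.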
# * marks the source's active call; other numbers are inactive results; ? = inconclusive; / = not tested or not shown; [ ] = remark or other dose. The entries come from a sample that favours hits as a whole. Unless noted, calls follow the shape of the dose curve; as a rule, active = well fitted curve in the direction sought with a large enough effect; inconclusive = small, poorly fitted or top-dose-only effect, or another doubt; inactive = no such curve, though single readings can be large; an effect the other way counts as inactive or inconclusive. Unless noted, % is scaled to controls: 0 for no effect and ±100 for the full control effect.
SMILES,12-LOX inh,DT40 TDP1 no CPT,IL1B secr inh,HT1080NT lethal,HT1080 IDH1KD tx,DT40 TDP1 CPT
CCCCNC1=CC(=O)C(=O)c2ccccc21,?,21µM*,20,-5%,23µM*,8.2µM*
Cc1cc(C)c2oc(C(=O)Nc3ccccc3C)cc(=O)c2c1,36%,/,/,/,/,/
Cc1ccc(C)c(OCC(=O)NC2CCCCCC2)c1,5%,?,-66*,-12%,-24%,-28%
CCOC(=O)c1[nH]c(C)c(C(=O)OCC(=O)N(Cc2ccccc2)C(C)C)c1C,2%,15µM*,?,-14%,-16%,?
CCOC(=O)[C@@H]1[C@H]2COc3ccccc3[C@H]2N2C(=O)N(c3cccc(Cl)c3)C(=O)[C@@]12C,/,?,10,?,-9%,?
Cc1cccc(-c2nnc3n2N=C(c2ccccc2Br)CS3)c1,0%,21µM*,-3,-26%,-29%,21µM*
CCOC(=O)C1=C(C)N=c2s/c(=C\c3cccn3C)c(=O)n2C1c1cccc(OC)c1OC (stereo not given),94%,21µM*,-6,4%,-2%,?
N#CCSc1ccc(-c2nc3ccccc3[nH]2)cn1,-1%,23µM*,?,-27%,?,?
Cc1ccccc1NC(=O)Nc1ccccc1C(N)=O,-2%,?,-10,0%,-1%,10µM*
COc1ccccc1NC(=O)c1c(NC(=O)c2ccco2)sc2c1CCC2,3%,?,-18,-1%,18%,?
C=C(CN(C)C)C(=O)c1ccc(OC2OC(COC(C)=O)C(OC(C)=O)C(OC(C)=O)C2OC(C)=O)cc1 (stereo not given),?,0.58µM*,-101*,?,4.6µM*,0.46µM*
Cc1noc(C)c1CC(=O)NC1CCc2nn(CC3CC3)c(=O)n2CC1 (stereo not given),5%,/,/,/,/,/
Fc1ccc(-c2nc3nccc(-c4ccsc4)n3n2)cc1Cl,9%,/,/,/,/,/
COc1cc(F)ccc1-c1ccnc2nc(-c3cccs3)nn12,-16%,/,/,/,/,/
COc1ccc(CCNC(=O)C(=O)NCc2ccccc2)cc1OC,273%,5.2µM*,32,16µM*,21µM*,5.2µM*
O=C(c1ccc(Br)cc1)N1CCN(c2nc3ccccc3s2)CC1,5%,/,/,/,/,/
CC1=NN(C(=O)c2ccc(Cn3cc(Br)c([N+](=O)[O-])n3)o2)C(O)(C(F)(F)F)C1 (stereo not given),0%,2.6µM*,-10,-25%,-13%,3.3µM*
C=CCOC(=O)C1=C(C)NC(SCC(=O)Nc2ccc(C)c(Cl)c2)=C(C#N)C1c1ccco1 (stereo not given),?,29µM*,-3,18µM*,16µM*,?
COc1ccc2sc3c(=O)[nH]c4ccccc4c3c2c1,-7%,1.6µM*,12,-22%,-15%,5.8µM*
CCOc1ccc(-n2cnc3scc(-c4ccc(Br)cc4)c3c2=O)cc1,-6%,/,/,/,/,/
CCc1nc2c(OCC=C(C)C)cccn2c1N(C)C(=O)c1ccc(OC)cc1,2%,13µM*,63,?,?,23µM*
CCC(CC)C(C(=O)NCc1ccccc1)N(C)Cc1ccc(Cl)c(Cl)c1 (stereo not given),-1%,15µM*,-10,?,?,21µM*
CCOc1cc(C(=O)N2CCC(CC3CC(c4cccc(Br)c4)=NO3)(C(=O)NCC3CCCCC3)CC2)cc(OCC)c1OCC (stereo not given),-2%,21µM*,?,1%,1%,?
O=C1c2cc([N+](=O)[O-])ccc2-c2cc(Cl)c(NC(=O)C(F)(F)F)cc21,?,?,11,0%,0%,?
COc1cccc(N(CC(=O)NCCN2CCOCC2)S(=O)(=O)c2ccccc2)c1,7%,-8%,-5,-5%,0%,-1%
SMILES,12-LOX inh,DT40 TDP1 no CPT,IL1B secr inh,HT1080NT lethal,HT1080 IDH1KD tx,DT40 TDP1 CPT
COc1ccc(CCNC(=O)CCc2c(C)nc3cc(-c4ccc(Cl)cc4)nn3c2C)c(OC)c1,-19%,?,/,/,/,?
O=C(c1c(F)cccc1F)N1CCC2(CC1)NC(=O)N(Cc1ccc(F)cc1)C2=O,11%,/,/,/,/,/
CNC(=S)N/N=C/c1cn(Cc2c(F)cccc2Cl)c2ccccc12,25µM*,12µM*,38,-15%,-27%,?
CC(C)(C)C(=O)N[C@H]1CO[C@H]2[C@@H]1OC[C@@H]2Nc1nccc(-c2cccc(F)c2)n1,-20%[176 µM],/,/,/,/,/
O=C(Cc1n[nH]c(=O)c2ccccc12)Nc1ccc(F)cc1F,-5%,/,/,/,/,/
CCCCN(CCCC)CCCN1CC(=O)N2[C@@H](Cc3c([nH]c4ccccc34)C2(C)C)C1=O,3%,-15%,-74*,5%,2%,?
COc1ccc(C2NC(c3ccc(OC)cc3)C(c3ccccc3)C(=O)C2c2ccccc2)cc1 (stereo not given),6%,21µM*,-6,1%,-15%,-23%
N#CCCN1CCN(CCC#N)C1=S,-5%,0%,11,9%,15%,0%
O=C(CSc1ccc(-c2nc3ccccc3[nH]2)cn1)Nc1ccc2c(c1)OCCO2,/,-24%,4,0%,-6%,-27%
COCCn1c(SCC(=O)N2CCOCC2)nc2ccccc2c1=O,3%,0%,-9,-2%,6%,5%
O=C/C=C/c1c(-c2ccccc2)cc2oc3ccccc3cc1-2,?,18µM*,-99*,-29%,21µM*,?
COc1ccc(C=O)cc1COc1ccc(C#N)cc1,-7%,/,/,/,/,/
CCCCN(C)C(=O)C1CCC(CNS(=O)(=O)c2ccc3c(c2)CC(C)N3C(C)=O)CC1 (stereo not given),8%,16µM*,17,-5%,8%,13µM*
COc1ccc(C)cc1NC(=O)CNC(=O)CNc1ccccc1Cl,3%,/,/,/,/,/
O=C(CNc1cccc(Br)c1)Nc1ccc(S(=O)(=O)N2CCCCC2)cc1,0%,?,-25,?,?,21µM*
C=C(C)Cn1c(N(CCO)Cc2ccccc2)nc2c1c(=O)[nH]c(=O)n2C,-4%,-17%,0,-1%,11%,-27%
COc1ccc(C2C3C(=O)N(Cc4ccccc4)C(=O)C3ON2c2ccccc2)c(OC)c1OC (stereo not given),0%,21µM*,-4,-7%,-4%,?
COc1cc(Cl)c(C)cc1NC(=O)c1cnn(-c2ccc(C)cc2)c1-n1cccc1,-20%,-7%,/,/,/,2%
Cc1cccc(CNC(=O)c2ccc3c(c2)c(C)c(C)n3Cc2ccccc2)c1,-27%,?,/,/,/,21µM*
CCN(CC)Cc1cnc2c(C(=O)N3CCC(N(C)C)C3)cnn2c1 (stereo not given),33%,/,/,/,/,/
